# Test results: PubChem BioAssay AID2284147 (EPA ToxCast)
# Calls of active or inactive are those of the source. How the source made its calls: active means hit-call score of the fitted dose curve at least 0.9, where 1 is the maximum; inactive means score below 0.9.
# Molecular target: human Angiotensin Receptor AT2 Antagonism, AGTR2 (gene 186) (UniProt P50052)
# Experiment: ERF_TW_GPCR_hAGTR2: Eurofins (ERF) G Protein-Coupled Receptor (GPCR) Radioligand Binding LeadHunter Assay for human Angiotensin Receptor AT2 Antagonism
# Description: ERF_TW_GPCR_hAGTR2 is a biochemical, single-readout assay that uses extracted gene-proteins in a cell-free assay. Measurements were taken 3 hour after chemical dosing in a 96-well plate. See AT2 Human Angiotensin GPCR Binding (Agonist Radioligand) Assay, Panlabs.ERF_TW_GPCR_hAGTR2 is an assay component calculated from the ERF_TW_GPCR_hAGTR2 assay. It is designed to measure radioligand binding using a type of binding reporter as detected by scintillation counting with radiometry technology.Data from the assay component ERF_TW_GPCR_hAGTR2 was analyzed at the assay endpoint, ERF_TW_GPCR_hAGTR2, in the positive analysis fitting direction relative to DMSO as the negative control and baseline of activity. Using a type of binding reporter, gain-of-signal activity can be used to understand changes in radioligand binding as they relate to gene AGTR2. To generalize the intended target to other relatable targets, this assay endpoint is annotated to the gpcr intended target family, where the subfamily is angiotensin.
# Human recombinant angiotensin AT2 receptors expressed in CHO-K1 cells are used in modified Tris-HCl buffer pH 7.4. A 2.4 ug aliquot is incubated with 0.05 nM [125I] CGP-42112A for 3 hours at 37C. Non-specific binding is estimated in the presence of 10 uM (Sar1, Ile8)-Angiotensin II. Membranes are filtered and washed, the filters are then counted to determine [125I] […]
# human Angiotensin Receptor AT2 Antagonism, AGTR2 (gene 186), sequence (P50052 whole entry, looked up): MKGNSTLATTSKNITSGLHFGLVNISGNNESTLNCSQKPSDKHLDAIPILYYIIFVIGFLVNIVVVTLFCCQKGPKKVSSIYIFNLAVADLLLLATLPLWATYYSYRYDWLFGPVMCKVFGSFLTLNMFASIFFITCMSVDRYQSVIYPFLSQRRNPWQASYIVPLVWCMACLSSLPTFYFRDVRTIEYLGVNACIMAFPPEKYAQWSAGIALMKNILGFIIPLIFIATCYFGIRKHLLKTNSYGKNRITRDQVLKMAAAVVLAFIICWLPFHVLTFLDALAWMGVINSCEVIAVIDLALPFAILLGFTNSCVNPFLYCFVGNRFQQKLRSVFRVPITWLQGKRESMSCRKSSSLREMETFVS
row,Structure (SMILES),AC50
1,O=C(/C=C/c1ccc(O)cc1)CC(=O)/C=C/c1ccc(O)cc1,1.75 µM (active)
